Measured values taken from PubChem BioAssay.

Assays:
[1] = inhibitors of PAF-induced NFkB signaling in CF airway cells, dose response, cell-based, uHTS hits, panel, cytotoxicity readout (AID 624344); details: CF bronchial epithelial cells, PAF-induced NFkB reporter inhibition, with PAF, run 1; at 79 µM (top of the series) unless noted
[2] = as above; details: CF bronchial epithelial cells, PAF-induced NFkB reporter inhibition, with PAF, run 2; at 79 µM (top of the series) unless noted

Structure (SMILES) | inhibition [1] | inhibition [2]
Cc1nn(-c2ccccn2)c2c1-c1nc(N)ncc1CC2 | 98.6% | 102%
COCCCN=C1NN=C(c2cc(C)n(Cc3ccccc3Cl)c2C)CS1 | 88.6% | 106%
COc1ccc(CN2C[C@H]3CCCN3c3cc(Br)ccc3S2(=O)=O)cc1 | 74.6% | 92.2%
Nc1ncnc(N2CCc3ccccc32)c1[N+](=O)[O-] | 115% | 103%
CCOCC(=O)NC1CCc2cc(OC(=O)COCC)c(OC)c(OC)c2-c2ccc(SC)c(=O)cc21 (stereo not drawn) | 45.7% | 85.3%
c1ccc2c(c1)Nc1ccncc1S2 | 114% | 106%
COc1ccc(-n2c(C)c(C(C)=O)c3cc(O)ccc32)cc1 | 117% | 95.2%
COc1cc(NC(=O)c2csc(-c3ccncc3)n2)cc(C(=O)Nc2cccc(C(F)(F)F)c2)c1 | 102% | 105%
C=C1C(=O)[C@]23C[C@H]1CC[C@H]2[C@]1(C)[C@@H](OC(C)=O)CC[C@@](C)(C(=O)O)[C@H]1C[C@@H]3O | 97.6% | 94%
CC(=O)NC(CC(C)C)C(=O)NC(Cc1ccccc1)C(=O)CCl (stereo not drawn) | 97.3% | 104%
Cc1csc(CNc2ncnc3ccc(-c4ccoc4)cc23)c1 | 111% | 99.4%
O=C1/C(=C/c2cccnc2)CCc2c1[nH]c1ccccc21 | 103% | 109%
Brc1cccc(CSc2nnc(-c3ccncc3)o2)c1 | 105% | 99%
CC(C)(CO)CNc1ccn2nccc2n1 | 114% | 99.8%
O=Nc1c(O)n(Cc2c(Cl)cccc2Cl)c2ccccc12 | 103% | 115%
Cc1ccc(C(=O)c2cc([N+](=O)[O-])ccc2N2CCCCC2)c(C)c1 | 79.4% | 54.3%
CCN1CCN(Cc2ccc(NC(=O)c3ccc(C)c(NC(=O)c4cccc5[nH]ccc45)c3)cc2C(F)(F)F)CC1 | 84.6% | 77.6%
CC(=O)c1cccc(NC(=O)COC(=O)c2ccc(S(C)(=O)=O)c([N+](=O)[O-])c2)c1 | 92.5% | 93.4%
Cc1cc(C)nc(Sc2ncnc(N)c2[N+](=O)[O-])n1 | 96.2% | 88.9%
c1cncc(-c2ccc3ncnc(NCc4ccc5c(c4)OCO5)c3c2)c1 | 112% | 101%
O=C(c1ccc(O)c(Br)c1)c1cc(Br)ccc1O | 105% | 109%
Cc1ccc(N(C)C(=O)c2cc(S(=O)(=O)N3CCCCC3)c[nH]2)cc1 | 93.5% | 79%
CC1CCCCN1c1ncnc(N)c1[N+](=O)[O-] (stereo not drawn) | 113% | 103%
Nc1ncnc2c1c(-c1ccc(Oc3ccccc3)cc1)cn2C1CCCC1 | 114% | 94.1%
CC(=O)c1c(C)n(-c2ccc(C)cc2C)c2ccc(O)cc12 | 106% | 64%
CNc1ccc2ncc(-c3cccc(C(=O)N(C)C)c3)n2n1 | 111% | 106%
CN(Cc1ccccc1)c1ncnc(N)c1[N+](=O)[O-] | 115% | 102%

Structure (SMILES) | inhibition [1] | inhibition [2]
Cc1cccc(N2CCN(C(=O)CCn3c(=S)[nH]c4cc5c(cc4c3=O)OCO5)CC2C)c1 (stereo not drawn) | 109% | 93.9%
Nc1nc(N)nc(-c2cc([N+](=O)[O-])ccc2O)n1 | 76.3% | 66.7%
COc1ccccc1NC(=O)c1cc2c(CO)cnc(C)c2oc1=Nc1ccc(OC)c(OC)c1 | 73.4% | 93.8%
CC1C(c2ccccc2)OCCN1C(=S)Nc1ccc(S(=O)(=O)N2CCCCC2)cc1 (stereo not drawn) | 100% | 106%
COc1cccc(NC(=O)CN(C)CC(=O)Nc2ccc(C)c([N+](=O)[O-])c2)c1 | 80.7% | 101%
O=c1[nH]nc(Sc2ncnc3sccc23)n1CCc1ccccc1 | 100% | 105%
COc1cccc(-c2cc(NC=O)c3ncc(-c4ccc(C(C)=O)cc4)n3c2)c1 | 84.6% | 93.6%
O=c1cc(-c2ccccc2Cl)oc2cc(O)cc(O)c12 | 85.2% | 93.7%
C=C1C(=O)[C@]23C[C@H]1CC[C@H]2[C@]1(C)[C@@H](O)CC[C@@](C)(C(=O)O)[C@H]1C[C@@H]3O | 98.4% | 103%
Cc1ccc(S(=O)(=O)Nc2ccc3cc([N+](=O)[O-])ccc3c2[N+](=O)[O-])cc1 | 109% | 101%
COc1ccc(OC)c(-c2nnc3n2N=C(c2ccc(OC)c(OC4CCOC4)c2)CS3)c1 (stereo not drawn) | 103% | 107%
O=C(c1cncc(Br)c1)N1CCc2ccccc2C1 | 92.5% | 80.2%
COc1cc(-c2cc(C(=O)Nc3ccc(S(=O)(=O)NCc4ccco4)cc3)c3ccccc3n2)cc(OC)c1OC | 109% | 102%
Cc1ccc(-c2n[nH]c(=S)n2/N=C/c2ccncc2)cc1 | 111% | 96%
COc1ccc(C2=Nn3c(nnc3-c3ccncc3)SC2)cc1 | 81.7% | 76.5%
CCSc1nsc(NC(=O)Nc2cccc(OC)c2)n1 | 102% | 113%
Cc1ccc(NC(=O)CSc2ncnc3ccccc23)cc1S(=O)(=O)N1CCOCC1 | 110% | 98.4%
O=C(Nc1ccc(F)cc1)Nc1ccc(N2CCCC2)c(S(=O)(=O)Nc2ccccc2Cl)c1 | 111% | 89.3%
O=C(c1[nH]c(C(F)(F)F)nc1-c1ccccc1)N1CCN(c2c(Cl)cncc2Cl)CC1 | 103% | 96.2%
c1ccc2c(-c3cncc4ccccc34)cncc2c1 | 110% | 99.8%
c1ccc2c(-c3ccc4nncn4c3)cncc2c1 | 92.3% | 79%
CCOc1ccc(C(C(=O)NCC2CCCO2)N(Cc2cccs2)C(=O)c2snc(C(N)=O)c2N)cc1 (stereo not drawn) | 99.5% | 92.5%
Cc1ccc2c(c1)C(=O)C(=O)N2Cc1ccc(C(F)(F)F)cc1 | 111% | 100%
COc1ccc(-c2csc(NC3OC(=O)c4c3ccc(OC)c4OC)n2)cc1OC (stereo not drawn) | 109% | 100%
C=CC[C@@H](CC(=O)N[C@H](CO)Cc1ccccc1)C(=O)NC[C@H](OC(=O)[C@@H](CC=C)Cc1ccc(F)cc1)c1ccccc1 | 101% | 108%
COc1ccc(NC(=O)c2cc3c(-c4ccc(OC)c(OC)c4)nn(C)c3s2)cc1OC | 107% | 101%
Cc1cccc(NC(=O)Nc2ccc(C#N)cc2)n1 | 103% | 113%

Structure (SMILES) | inhibition [1] | inhibition [2]
COc1cc(CN(C)c2ccc(S(=O)(=O)N3CCCC3)cn2)ccc1OC(F)F | 82.4% | 98.6%
COC(=O)c1ccc(-c2ccc(OC)c([C@H]3[C@H]4C=CC[C@@H](C)[C@@H]4C(=O)N3Cc3ccccc3)c2)cc1 | 111% | 80%
C[C@H](O)[C@@H]1CN2CCc3c([nH]c4ccc(-c5ccc6c(c5)OCO6)cc34)[C@@H]2C[C@@H]1N(C)C(=O)Nc1ccc(F)cc1 | 99.8% | 107%
Nc1nc(/C=C/c2cccnc2)nc(-c2ccccc2O)n1 | 100% | 110%
O=C(NC1CCCC(C(F)(F)F)C1)c1ccc([N+](=O)[O-])o1 (stereo not drawn) | 97.5% | 103%
Cc1ccc(-c2onc3ccc(C(=O)/C=C/N(C)C)cc23)cc1 | 101% | 113%
CC(C)C[C@@H](CN1CCCC1CN1C(=S)NC[C@@H]1Cc1ccc(O)cc1)N1C[C@H](Cc2ccc(O)cc2)N(CCc2ccccc2)C1=S (stereo partly drawn) | 112% | 101%
COc1cc(C(=O)Nc2nnc(-c3sccc3C)s2)cc(OC)c1OC | 47.9% | 89.3%
CCOc1cc2c(cc1O)C(=NO)CC1C2CCC2(C)C(O)CCC12 (stereo not drawn) | 103% | 112%
C[C@@H](NC(=O)c1coc(=O)c(Br)c1)c1ccccc1 | 77.6% | 99.8% [at 19.8 µM]
CC(=O)Oc1c(Br)cc(N(C(C)=O)S(=O)(=O)c2ccccc2)c2ccccc12 | 72.3% | 88.1%
O=[N+]([O-])c1cccc(NC(=S)Nc2nc(-c3ccccc3Cl)cs2)c1 | 108% | 99.8%
CC(C)n1c(SCc2ccccc2F)nc2c1c(=O)n(C)c(=O)n2C | 96% | 95.1%
O=[N+]([O-])c1ccc(NC(=S)NCCc2ccc(F)cc2)cc1 | 115% | 105%
COc1ccc(S(=O)(=O)c2c(O)c3ccc(C(=O)Nc4ccccc4Cl)cc3[nH]c2=O)cc1 | 96.9% | 106%
COc1ccc(S(=O)(=O)N(C(C)=O)c2ccc(OC(C)=O)c3ccccc23)cc1[N+](=O)[O-] | 59.1% | 99.4% [at 39.5 µM]
COc1cccc(Nc2ncnc3ccc(Br)cc23)c1 | 119% | 105%
CCC(=NCCc1c(C)[nH]c2ccc(C)cc12)C1=C(O)CC(c2ccccc2)CC1=O (stereo not drawn) | 82.1% | 92%
NS(=O)(=O)c1ccc(CCNc2nn3c(-c4cccc(OC(F)(F)F)c4)cnc3s2)cc1 | 98.6% | 102%
Cc1ccc(NC(=O)c2nc[nH]c2C(=O)NCCCNC(=O)c2[nH]cnc2C(=O)Nc2ccc(C)cc2)cc1 | 108% | 95.2%
N#Cc1ccsc1NC(=O)c1ccc(Cl)c([N+](=O)[O-])c1 | 74% | 101%
c1nc(NCc2ccc3c(c2)OCO3)c2cc(-c3ccoc3)ccc2n1 | 102% | 102%
CC1(C)CC(=O)C(C2C3=C(CC(C)(C)CC3=O)Oc3c(Br)cc(Br)cc32)=C(O)C1 (stereo not drawn) | 104% | 111%
O=[N+]([O-])C1C(c2ccccc2)C12c1ccccc1-c1ccccc12 (stereo not drawn) | 99.1% | 106%
CC(=O)c1ccc(Nc2ncnc3ccc(Br)cc23)cc1 | 91.3% | 98.4%
